From PubChem BioAssay (NCATS)
“And” between values parts separate entries of the source, which are not always exact repeats. Identical values can stand only once. Records with an inconclusive call do not appear. For some of these results: Results with a measured potency or affinity are listed apart. The source made the active and inactive calls. For most assays here, calls follow the shape of the dose curve; as a rule, active = well fitted curve in the direction sought with a large enough effect; inconclusive = small, poorly fitted or top-dose-only effect, or another doubt; inactive = no such curve, though single readings can be large; an effect the other way counts as inactive or inconclusive.

Experiments:
[1] = qHTS assay for small molecule agonists of the antioxidant response element (ARE) signaling pathway measured by Nrf2-dependant transcriptional activity - cell viability counter screen (AID 720653; active = well fitted curve in the direction sought with a large enough effect in the repeat runs; an effect the other way counts as inactive or inconclusive; also: % is scaled to controls: 0 for no effect and ±100 for the full control effect); details: ARE-bla HepG2 viability, CellTiter-Glo ATP luminescence, 16 h; stronger effect = lower value
In short: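 ARE-bla HepG2 cells (2,000/well) rested 5 hrs at 37C/5% CO2, then exposed to compounds in DMSO for 16 hrs. Viability was read in the same wells as intracellular ATP by luminescence, 30 min at room temperature after reagent addition.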

[2] = qHTS assay for cell viability of HEK293 cells (AID 743288); details: ATP luminescence (CellTiter-Glo), 18 h, stronger effect = lower value; also: % is scaled to controls: 0 for no effect and ±100 for the full control effect; nearly all actives have a fitted effect of over 50% in size
In short: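 Viable-cell counts were inferred from luciferase-based ATP content in HEK293 cells seeded at 2,000/well, pre-incubated ≥5 h, then dosed with DMSO-solubilised compounds for 18 h at 37 C.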

[3] = qHTS assay for cell viability of the p53RE-bla HCT-116 cell line (AID 743292); details: p53RE-bla HCT-116 viability, ATP luminescence, 16 h; series mostly up to 95 µM; also: % is scaled to controls: 0 for no effect and ±100 for the full control effect; nearly all actives have a fitted effect of over 55% in size
In short: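 Luminescent ATP quantitation (CellTiter-Glo) served as the viability read-out; reagent was added after 16 h compound exposure at 37 C and read after 30 min at room temperature. Cells: p53RE-bla HCT-116, 4,000 per well.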

[4] = Ebola virus entry assay, green fluorescence channel
[5] = qHTS for Activators of Parkin Expression: LOPAC Validation Assay (NLuc Reporter) (AID 720572;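 also: 0% = DMSO and 100% = positive control compound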); details: Parkin promoter NanoLuc reporter cells, luminescence, percent of positive control, DMSO as zero; series mostly up to 46.1 µM
In short: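 Cells harboring the Parkin-promoter coincidence reporter were treated for 24 h at seven concentrations. NLuc output was measured sequentially after the FLuc channel and scaled between DMSO and positive control values.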

[6] = biological target: T1, Hexokinase-4 (Homo sapiens) + Glucokinase regulatory protein (Homo sapiens) (UniProt P35557+Q14397); assay: qHTS assay for inhibitors of recombinant human GCK-GKRP interaction: Diaphorase-coupled assay (AID 743205); details: G6PDH/diaphorase resorufin fluorescence; series mostly up to 57.5 µM
In short: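 25 mM Hepes pH 7.6, 5 mM glucose, 0.4 mM ATP, 4 U/ml G6PDH; 10 nM each GST-GCK/FLAG-GKRP. Kinetic fluorescence read, 1/min × 30 min. Normalized: DMSO ± enzyme = max/min.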

[7] = biological target: T1, Hexokinase-4 (Homo sapiens) + Glucokinase regulatory protein (Homo sapiens); assay: qHTS assay for inhibitors of recombinant human GCK-GKRP interaction: ADP-Glo assay (AID 743206); details: ADP-Glo luminescence, 60 min, 0% = vehicle-only wells with enzyme present; series mostly up to 76.9 µM;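 also: plate controls were DMSO plus enzyme for no effect and no enzyme for full effect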
In short: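 Pin-transferred compounds meet a 15 nM GST-GCK/15 nM FLAG-GKRP/2 uM S6P mix (dispense concentrations). ATP is then added to 0.4 mM final with 5 mM glucose, and the reaction runs 60 min at room temperature. ADP is quantified luminescently.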

[8] = biological target: T1, Hexokinase-4 (Homo sapiens) + Glucokinase regulatory protein (Homo sapiens); assay: qHTS assay for inhibitors of recombinant human GCK-GKRP interaction: HTRF assay (AID 743207); details: recombinant GCK-GKRP HTRF binding, 60 min; series mostly up to 57.5 µM;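 also: 0% = DMSO with GCK present and -100% = DMSO wells lacking GCK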
In short: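 5 nM GST-GCK + 5 nM FLAG-GKRP + 2 uM S6P, pH 7.1 buffer (25 mM Hepes, 2 mM MgCl2, 25 mM KCl, 1 mM DTT, Tween/BSA); pin-transferred cpd; anti-FLAG XL665/anti-GST K; 60 min RT; HTRF.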

[9] = qHTS Assay for Identifying Gametocytocidal Compounds (AID 743244);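 also: % is scaled to controls: 0 for no effect and ±100 for the full control effect; actives lower the fluorescent signal which means gametocytes are killed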; details: P. falciparum 3D7 stage III-V gametocytes, alamarBlue, 72 h; max response: stronger effect = lower value
In short: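 Using 20,000 stage III–V 3D7 gametocytes per well, compounds were incubated 72 h under 37 °C/5% CO2. Viability was then assessed by 24 h alamarBlue reduction, measured fluorometrically at 525/598 nm.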

[10] = Ebola virus entry assay, blue channel fluorescence
[11] = Ebola virus entry assay, green fluorescence channel; remark: listed apart in the source
[12] = Ebola virus entry assay, ratio channel readout
For efficacy in this document: 0% is about no effect.

T1 sequence (P35557 whole entry, looked up): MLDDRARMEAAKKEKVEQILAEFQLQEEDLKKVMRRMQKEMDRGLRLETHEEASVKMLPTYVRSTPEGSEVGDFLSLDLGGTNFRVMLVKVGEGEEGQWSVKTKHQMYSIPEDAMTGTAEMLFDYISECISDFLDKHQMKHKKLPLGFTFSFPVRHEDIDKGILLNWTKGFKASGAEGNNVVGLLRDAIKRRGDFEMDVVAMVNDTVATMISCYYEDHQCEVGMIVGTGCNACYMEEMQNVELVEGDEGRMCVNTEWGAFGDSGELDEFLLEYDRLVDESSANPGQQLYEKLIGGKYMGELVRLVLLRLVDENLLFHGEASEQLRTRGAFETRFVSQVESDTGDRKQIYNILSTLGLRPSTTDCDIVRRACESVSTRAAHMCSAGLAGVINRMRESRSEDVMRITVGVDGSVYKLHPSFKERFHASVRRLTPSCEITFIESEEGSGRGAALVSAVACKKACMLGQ
T1 sequence (Q14397 whole entry, looked up): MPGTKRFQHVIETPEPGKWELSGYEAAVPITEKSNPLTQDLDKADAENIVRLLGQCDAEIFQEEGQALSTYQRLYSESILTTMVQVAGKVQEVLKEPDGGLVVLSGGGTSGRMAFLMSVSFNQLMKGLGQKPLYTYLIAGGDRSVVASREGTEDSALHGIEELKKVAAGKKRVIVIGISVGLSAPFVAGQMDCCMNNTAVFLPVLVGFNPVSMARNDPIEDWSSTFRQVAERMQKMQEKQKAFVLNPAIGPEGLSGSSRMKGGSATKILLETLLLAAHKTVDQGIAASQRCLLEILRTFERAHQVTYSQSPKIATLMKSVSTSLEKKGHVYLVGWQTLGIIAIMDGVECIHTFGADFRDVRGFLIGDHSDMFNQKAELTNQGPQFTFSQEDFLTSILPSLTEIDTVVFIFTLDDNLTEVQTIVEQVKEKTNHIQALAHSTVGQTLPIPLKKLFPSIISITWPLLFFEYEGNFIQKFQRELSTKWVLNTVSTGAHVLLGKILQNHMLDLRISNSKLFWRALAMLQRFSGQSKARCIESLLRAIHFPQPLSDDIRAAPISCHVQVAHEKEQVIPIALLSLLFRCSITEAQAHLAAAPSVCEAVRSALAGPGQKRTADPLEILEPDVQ

O=C1c2ccccc2C(=O)c2ccccc21
inactive: max response [1] -5.47% | max response [2] -16.3% | Potency [3] | efficacy [4] 11.2%

C=C(C)[C@H]1CN[C@H](C(=O)O)[C@H]1CC(=O)O
inactive: outcome [5] | outcome [6] | outcome [7] | outcome [8] | max response [9] 5.55% and 38.6% | efficacy [4] -11.7%

C=CC[C@@H]1C=C(C)C[C@H](C)C[C@H](OC)[C@H]2O[C@@](O)(C(=O)C(=O)N3CCCC[C@H]3C(=O)O[C@H](C(C)=C[C@@H]3CC[C@H](O)[C@H](OC)C3)[C@@H](C)[C@@H](O)CC1=O)[C@@H](C)C[C@@H]2OC
inactive: outcome [10] | outcome [11] | outcome [12]
